Screening results (PubChem BioAssay)
This is a sample that favours compounds with a hit; in the whole collection about 21% have one here.
ELG1 DNA repair = qHTS screen for small molecules that inhibit ELG1-dependent DNA repair in human embryonic kidney (HEK293T) cells expressing luciferase-tagged ELG1; HEK293T ELG1-luciferase reporter, luminescence, 16 h; DNA damage induced by 5-fluorouridine; Potency, µM (top dose mostly 46.1 µM), without a hit: top-dose activity change, negative = inhibition, usual class: inhibitors; hit rate 2.3% among 330,000; AID 504467, 2011; further: potency means the concentration at half of the fitted maximal effect; nearly all actives have a fitted effect of over 55% in size
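HEK293T cells expressing luciferase-tagged ELG1 (2,000/well) received 5-Fluorouridine plus compound or DMSO for 16 hr at 37 °C. Luciferase was read by ONE-Glo luminescence after 30 min at room temperature.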
TDP1 cell CPT = qHTS for Inhibitors of human tyrosyl-DNA phosphodiesterase 1 (TDP1): qHTS in cells in presence of CPT; chicken DT40 Tdp1-/-;hTDP1 cells + 20 nM CPT, ATP luminescence, 48 h; Potency, µM (series often up to 46.2 µM), without a hit: top-dose activity change, negative = growth inhibition, hits mostly inhibitors; hit rate 12% among 420,000; AID 686979, 2013; further: potency means the concentration at half of the fitted maximal effect; nearly all actives have a fitted effect of over 55% in size
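Cell growth measured by CellTiter-Glo luminescence after a minimum 48 h, 37 C compound exposure with 20 nM CPT in Tdp1-knockout DT40 cells stably expressing hTDP1, seeded 400/well; qHTS titration format.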
RORgamma inh = qHTS for inhibitors of ROR gamma transcriptional activity | Potency, µM (highest dose often 53.6 µM), for the others: top-dose activity change, negative = inhibition, hits mostly inhibitors | hit rate 5.4% among 310,000 | AID 2551, 2010 | Drosophila S2 Gal4-RORgamma UAS-luciferase reporter, 20 h; further: potency means the concentration at half of the fitted maximal effect; nearly all actives have a fitted effect of over 60% in size
Target sequence (P51450 whole entry, looked up, the tested form may be a part): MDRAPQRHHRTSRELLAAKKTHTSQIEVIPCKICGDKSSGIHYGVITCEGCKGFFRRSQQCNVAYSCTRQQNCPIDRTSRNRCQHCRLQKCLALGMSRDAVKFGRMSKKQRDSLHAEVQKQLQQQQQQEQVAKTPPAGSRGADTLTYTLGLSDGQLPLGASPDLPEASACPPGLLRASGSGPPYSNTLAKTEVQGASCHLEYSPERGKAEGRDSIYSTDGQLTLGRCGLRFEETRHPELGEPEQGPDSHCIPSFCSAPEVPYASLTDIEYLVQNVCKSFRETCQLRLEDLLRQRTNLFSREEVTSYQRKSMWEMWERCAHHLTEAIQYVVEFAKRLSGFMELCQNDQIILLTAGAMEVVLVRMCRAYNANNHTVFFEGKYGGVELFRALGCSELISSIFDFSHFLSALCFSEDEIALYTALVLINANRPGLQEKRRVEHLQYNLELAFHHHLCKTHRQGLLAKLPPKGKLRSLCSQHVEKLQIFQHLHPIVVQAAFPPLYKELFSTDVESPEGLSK
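Read-out: Photinus luciferase luminescence; inhibitors lower reporter signal. Insect Schneider cells with Gal4-ROR gamma fusion under metallothionein promoter, UAS reporter; 700 uM final copper sulfate induction, 20 hr, ambient temperature.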
Gal4-VP16 FLuc = VP16 counterscreen qHTS for inhibitors of ROR gamma transcriptional activity; Drosophila S2 Gal4-VP16 UAS-luciferase, luminescence, 20 h; Potency, µM (highest dose often 53.6 µM), for the others: top-dose activity, negative = inhibition, hits mostly inhibitors; hit rate 3.5% among 310,000; AID 2546, 2010;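 further: Gal4-VP16 expression switched on by copper sulfate through the metallothionein promoter; potency means the concentration at half of the fitted maximal effect; nearly all actives have a fitted effect of over 50% in size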
TDP1 cell noCPT = qHTS for Inhibitors of human tyrosyl-DNA phosphodiesterase 1 (TDP1): qHTS in cells in absence of CPT. DT40 Tdp1-/- hTDP1 cells, no CPT, ATP luminescence, 48 h. Potency, µM (top dose mostly 46.2 µM), inactives show at the highest dose activity change, negative = growth inhibition, actives largely listed as inhibitors. hit rate 15% among 420,000; further: potency means the concentration at half of the fitted maximal effect; nearly all actives have a fitted effect of over 55% in size
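A cellular qHTS used chicken DT40 cells lacking endogenous Tdp1 but carrying stably transfected human TDP1. Compounds were applied without camptothecin, and cell growth kinetics were judged by ATP-dependent luminescence after ≥48 hr.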
IL1B secr inh = qHTS for Inhibitors of Inflammasome Signaling: IL-1-beta AlphaLISA Primary Screen; AID 743279, 2014; hit rate 4.7% among 360,000; THP-1 LPS/ATP IL-1B secretion, AlphaLISA, 16 h; hits give low values; activity change, % at 57.5 µM; in the data active means activity change below about -50%; inconclusive means mostly about -30% to -49%
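THP-1 cells pretreated 1 hr with compounds (up to 57.5 uM final), then stimulated with LPS (250 ng/mL final) plus ATP (1.25 mM final); secreted IL-1B measured by AlphaLISA after 16 hr, decreased signal indicating inhibition.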
An asterisk follows results filed as active; ? = inconclusive; . = no result given; [ ] = dose if it differs, or a comment. Unless noted, the call rests on the fitted dose curve; in most records, active means well fitted curve in the direction sought with a large enough effect; inconclusive means small, poorly fitted or top-dose-only effect, or another doubt; inactive means no such curve, though single readings can be large; an effect the other way counts as inactive or inconclusive. On the % scale 0 is the no-effect control and ±100 the full control effect.

SMILES	ELG1 DNA repair	TDP1 cell CPT	RORgamma inh	Gal4-VP16 FLuc	TDP1 cell noCPT	IL1B secr inh
COCCCNC(=O)CN1C(=O)/C(=C/c2ccccc2C)Sc2ccccc21	-18%	-17%	25%	-2%[10 µM]	19%	-8
CCOc1ccc(/C=C/c2nc3ccccc3n2S(=O)(=O)c2cccc(Cl)c2)cc1	.	7.3µM*	.	.	6.5µM*	.
COc1cc(NC(=O)C2CC(=O)N(Cc3ccco3)C2)c(OC)cc1Cl (stereo not drawn)	12%	6%	.	.	-1%	13
CCN(CC)c1ccc(Nc2cc3n(c(=O)n2)CCc2cc(OC)c(OC)cc2-3)cc1	5.2µM*	3%	-12%	4%	?	-95*
Cn1c(SCC(=O)c2ccccc2)nnc1-c1ccncc1	?	3%	10%	25%	-5%	-7
Cc1onc(-c2ccccc2)c1CNC(=O)Nc1ccccc1	?	2%	33%	8%	?	9
CN(CC(=O)Nc1ccccc1C(F)(F)F)C(=O)C1CCN(S(=O)(=O)c2ccc3c(c2)OCCO3)CC1	18%	?	.	.	?	10
Cc1[nH]c2ccccc2c1C(=O)COC(=O)c1cccc(S(=O)(=O)N2CCCCC2)c1	?	18µM*	5%	-2%	?	25
CC(=O)Oc1c(/C=C(\C#N)C(N)=O)[nH]c2ccccc12	21µM*	16µM*	22%	-9%	?	13
CCN(CC)CCCNC(=O)c1c(C)oc2ncn(CC(C)C)c(=O)c12	.	8%	.	.	-4%	.
Cc1ccc(C)c(OC(=O)CN2C(=O)c3ccccc3C2=O)c1	13%	8%	1%	-1%	5%	1
CC(C)Cc1nc2sc3c(c2c(=O)n1N)CC(C)(C)OC3	?	18µM*	?	-13%	10µM*	-4
CCCCn1c(N)c(N(CC(C)C)C(=O)c2ccc(F)c(S(=O)(=O)N3CCOCC3)c2)c(=O)[nH]c1=O	12%	-8%	.	.	1%	-9
C=CCn1c(SCCN2CCCC2)nc2c([nH]c3ccccc32)c1=O	-25%	11%	-4%	3%	-51%	0
Cc1cc(C)c(C)c(S(=O)(=O)Nc2ccccc2C(=O)NCCCn2ccnc2)c1C	-10%	4.6µM*	-39%	1%	5.8µM*	-12
Cc1ccccc1N(C(=O)c1cccs1)c1nc2ccccc2s1	0%	23µM*	-31%	15%	18µM*	-22
CCCCC1CC(C)(C(=O)CSc2nc3ccccc3s2)OC1=O (stereo not drawn)	-13%	-3%	?	?	0.65µM*	14
Cn1c(SCC(=O)O)nc2ccccc2c1=O	?	8%	6%	7%	10%	-2
O=C(Nc1ccccc1C(F)(F)F)c1ccc(CN2CCC(Cc3ccccc3)CC2)cc1	?	18µM*	29%	-3%	-96%	-52*
O=C(Nc1nc2ccc(Cl)cc2s1)c1ccco1	?	-20%	?	?	?	9
Cc1nn(CC(=O)Nc2cccc(O)c2)c(=O)c2ccccc12	.	-3%	.	.	2%	0
CSCCC(NS(=O)(=O)c1ccc(Cl)cc1)C(=O)OCC(=O)N1CCCc2ccccc21 (stereo not drawn)	-22%	23µM*	40%	11%	18µM*	-4
O=C(Nc1ccc(NC(=O)c2ccc(Br)cc2)c(Cl)c1)c1ccc(Br)cc1	.	7%	.	.	4%	.
Cc1ccc(S(=O)(=O)C(CNC(=O)c2c(F)cccc2F)c2ccco2)cc1 (stereo not drawn)	.	?	.	.	23µM*	.
COc1ccccc1CNc1ccnc(-c2ccccc2OC)n1	.	?	10%	-6%	?	.
SMILES	ELG1 DNA repair	TDP1 cell CPT	RORgamma inh	Gal4-VP16 FLuc	TDP1 cell noCPT	IL1B secr inh
COc1cc(=O)n2c(c1C(=O)NC(C)c1ccco1)CCN(C(=O)c1[nH]c(C)cc1C)CC2 (stereo not drawn)	.	3%	.	.	0%	.
Cn1c(Cn2nnc3ccccc32)nnc1SCC(N)=O	-28%	-16%	19%	-13%	-11%	24
N#CC1=C(N)Oc2n[nH]c(-c3cccs3)c2C1c1cccs1 (stereo not drawn)	?	?	-7%	-4%	-28%	-91*
COC(=O)C1C2CCCCC1C(=O)O2 (stereo not drawn)	.	-17%	.	.	?	0
Oc1ccc(/C=N/NC(=S)Nc2cccnc2)c(O)c1	16%	?	-36%	?	8.2µM*	-65*
O=C(NCC1CCCO1)c1ccc(NC(=O)c2ccc(Br)cc2)cc1 (stereo not drawn)	.	-10%	.	.	?	.
COc1cccc(CNC(=O)CN2C(=O)N(c3ccc(C)cc3C)S(=O)(=O)c3ccccc32)c1OC	.	?	.	.	21µM*	.
Cc1cccc(CN2CCC(CNC(=O)CSc3cc(=O)n(C)c4cc(Cl)ccc34)CC2)c1	7%	9%	-6%	-2%	0%	20
Cc1ccc2[nH]c(=O)c(CN(CC3CCCO3)C(=O)c3ccco3)cc2c1 (stereo not drawn)	-1%	.	14%	17%	.	.
Cc1cc(/C=N/NC(=O)c2cc3ccccc3o2)c(C)n1C	?	15µM*	?	?	23µM*	-23
CCOc1ccc(NC(=O)c2ccc(CN3CCc4ccccc4C3)cc2)cc1	?	?	-1%	-1%	-24%	-3
